From PubChem
Hits are enriched below; roughly 5.9% of the tested compounds scored in any of these assays.
HEK293 tox – qHTS of GLP-1 Receptor Inverse Agonists: Cytotox Screen. Potency, µM (top dose mostly 38.3 µM), usual class: inhibitors. actives 0.13% (n = 410,000). HEK293 cAMP-luciferase reporter cells, luminescence, 24 h;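 also: loss of luciferase light is scored as toxicity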
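Here, cytotoxicity is scored as loss of luminescence. The MLSMR collection was tested on cells seeded in medium containing 10% Nu serum, with a 24 hr compound exposure preceded by 12 hours of culture.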
RORg inh – qHTS for inhibitors of ROR gamma transcriptional activity. Drosophila S2 Gal4-RORgamma UAS-luciferase reporter, 20 h. AID 2551, 2010. Nuclear receptor ROR-gamma (Mus musculus), P51450. Potency, µM (top dose mostly 53.6 µM), usual class: inhibitors. actives 5.4% (n = 310,000); also: nearly all actives have a fitted effect of over 60% in size
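Drosophila Schneider cells stably carrying a metallothionein-driven Gal4 DBD–ROR gamma fusion and a UAS-Photinus luciferase reporter were exposed to compound for 1 hr, then induced with copper sulfate (700 uM final) for 20 hr at ambient temperature before luminescence reading.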
Gal4-VP16 FLuc – VP16 counterscreen qHTS for inhibitors of ROR gamma transcriptional activity; Drosophila S2 Gal4-VP16 UAS-luciferase, luminescence, 20 h; Potency, µM (top dose mostly 53.6 µM), actives largely listed as inhibitors; actives 3.5% (n = 310,000);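 also: Gal4-VP16 expression switched on by copper sulfate through the metallothionein promoter; nearly all actives have a fitted effect of over 50% in size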
GLP1R ag – qHTS of GLP-1 Receptor Agonists | Glucagon-like peptide 1 receptor (Homo sapiens), P43220 | actives 0.007% (n = 380,000) | AID 624172, 2012 | HEK293 GLP-1R CRE-luciferase, luminescence, 4-6 h; cells express a hypersensitive GLP-1R form | Potency, µM (top dose mostly 45.6 µM), actives largely listed as activators
Target sequence (P43220 whole entry, looked up): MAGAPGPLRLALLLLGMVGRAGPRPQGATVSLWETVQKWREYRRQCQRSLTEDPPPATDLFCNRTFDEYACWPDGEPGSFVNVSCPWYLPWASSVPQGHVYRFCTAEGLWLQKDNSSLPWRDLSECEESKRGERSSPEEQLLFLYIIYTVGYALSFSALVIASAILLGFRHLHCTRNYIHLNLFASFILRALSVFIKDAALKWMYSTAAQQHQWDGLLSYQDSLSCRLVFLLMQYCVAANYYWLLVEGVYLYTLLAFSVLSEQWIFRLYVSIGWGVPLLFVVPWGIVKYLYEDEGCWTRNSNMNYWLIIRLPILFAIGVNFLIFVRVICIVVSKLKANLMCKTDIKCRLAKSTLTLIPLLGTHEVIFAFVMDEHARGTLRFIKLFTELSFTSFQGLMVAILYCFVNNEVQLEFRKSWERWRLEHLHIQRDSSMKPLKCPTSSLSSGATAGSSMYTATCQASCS
GLP-1R inv ag – qHTS of GLP-1 Receptor Inverse Agonists (Inhibition Mode); Potency, µM (series often up to 38.3 µM), most hits filed as inhibitors; HEK293 GLP-1R CRE-luciferase, luminescence, 24 h; GLP-1R form is constitutively active; actives 1.6% (n = 410,000); Glucagon-like peptide 1 receptor (Homo sapiens), P43220; also: nearly all actives have a fitted effect of over 55% in size
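Stable HEK293 clone (constitutively active GLP-1R + cAMP-response luciferase); 200 cells/uL plated, 12 h pre-culture, compound 24 hr, 37 deg C/5% CO2; detection reagent 12 min RT; luminescence.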
Numbers stand for hits; n = inactive; u = inconclusive; x = not tested or not shown; [ ] = another dose, or the depositor's remark. Calls follow the shape of the dose curve; as a rule, active = well fitted curve in the direction sought with a large enough effect; inconclusive = small, poorly fitted or top-dose-only effect, or another doubt; inactive = no such curve, though single readings can be large; an effect the other way counts as inactive or inconclusive.

SMILES | HEK293 tox | RORg inh | Gal4-VP16 FLuc | GLP1R ag | GLP-1R inv ag
O=C(NC(=S)Nc1nc(-c2ccccc2)cs1)c1ccco1 | u | 3.5µM | u | n | n
Cc1ccc(NS(=O)(=O)c2cc(NC(=O)C(C)Oc3ccccc3)ccc2C)c(C)c1 (stereo unspecified) | n | n[10 µM] | n | n | 10µM
CN(C)CCNc1oc(-c2ccc(COc3ccc(Cl)cc3)o2)nc1C#N | n | x | x | x | u
Cn1c(=O)c([N+](=O)[O-])c(-n2ccnc2)c2ccccc21 | u | u | 7.9µM | n | u
O=C(NC1CCCCC1)c1ccc(Cn2c(SCc3cccc(F)c3)nc3cccnc32)cc1 | n | x | x | x | n
Cc1ccccc1C1CC(=O)Oc2cc(C)c(Br)c(C)c21 (stereo unspecified) | x | n | n | x | x
CCc1ccc(OCC(=O)Nc2c(C(=O)c3ccc(Br)cc3)oc3ccccc23)cc1 | n | x | x | x | n
CCOC(=O)C1CCN(S(=O)(=O)c2c(Cl)ccc3nonc23)CC1 | x | 2.2µM | 2.8µM | x | x
CC(C)(C)C(=O)NC(=S)Nc1sc2c(c1C#N)CCCCC2 | n | 7.1µM | 14µM | n | u
CCc1cccc(C)c1NC(=S)NCCc1c(C)[nH]c2ccc(C)cc12 | u | 2.24µM | 5.62µM | n | u
COc1ccc(NC(=S)N2CCC(C(O)(c3ccccc3)c3ccccc3)CC2)cc1 | n | u | u | n | u
c1csc(-c2nc3c4ccccc4c4ccccc4c3[nH]2)c1 | n | u | u | n | 5µM
O=C(CCl)N(C/C=C/c1ccccc1)c1ccc2c(c1)OCCO2 | u | 12.6µM | u | n | u
O=C(Nc1ccc(Br)cc1)c1ccc(F)c(S(=O)(=O)NC2CCCCCC2)c1 | u | x | x | x | 3.2µM
C=CCOC(/C=C/c1ccccc1)C[Si](C)(C)C (stereo unspecified) | x | n | n | x | x
O=C(O)c1ccc(N=Nc2c(O)ccc3ncccc23)cc1 | n | 1.12µM | 3.16µM | n | u
CCOc1ccc(NC(=O)CSc2nc3ccsc3c(=O)n2C(C)CC)cc1 (stereo unspecified) | n | x | x | x | n
COc1ccc2c(C)nc(Nc3nc(-c4ccccc4)cc(=O)[nH]3)nc2c1 | u | 4.5µM | 4µM | n | n
COc1ccccc1N1CCN(C[C@@H](C(=O)NC(C)(C)C)c2ccccc2)CC1 | x | n | n | x | x
COc1ccc(OC)c2sc(N(Cc3cccnc3)C(=O)c3ccc(C(C)=O)cc3)nc12 | n | x | x | x | n
Clc1ccccc1-c1cc(NCc2ccccc2)ncn1 | x | n | n | x | x
CCN1C(=O)/C(=C\C=C2/C=CC=CN2CC)SC1=S | u | 8.91µM | u | n | u
O=[N+]([O-])c1ccccc1/C=N/Nc1nnc(-c2ccccc2)c(-c2ccccc2)n1 | n | 3.2µM | 3.2µM | n | n
O=C(Nc1ccccc1)c1ccc(CN2CCc3ccccc3C2)cc1 | n | n | n | n | u
COc1ccc(NC(=O)c2nc[nH]c2C(=O)N[C@H](C)c2ccccc2)cc1 | n | 6.3µM | 7.9µM | n | u
SMILES | HEK293 tox | RORg inh | Gal4-VP16 FLuc | GLP1R ag | GLP-1R inv ag
Cc1cc(SCC#N)n2nc(C)c(-c3ccccc3)c2n1 | n | 1.3µM | 2.5µM | u | n
N#C/C(=C\Nc1ccc2c(c1)OCCO2)c1nc(-c2ccccc2)cs1 | n | n[10 µM] | n | n | n
Cc1cccc(OCCn2c(=O)sc3ccccc32)c1 | n | n | n | n | u
Cc1ccccc1CN1c2ccccc2-c2nc(SCC(=O)NCCc3ccccc3)ncc2S1(=O)=O | n | x | x | x | n
COc1ccc(N2CCN(C(=O)c3c(C)oc4ncnc(N5CCCCC5)c34)CC2)cc1 | n | x | x | x | 11.2µM
Cn1cccc1C(=O)N1CCC2(CC1)CN(c1ccccn1)C2 | x | n | n | x | x
O=S(=O)(Nc1ccccc1-c1ccccc1)c1ccccc1 | n | x | x | n | 6.3µM
Cc1csc(NC(=O)c2cc3c(s2)CCCCC3)n1 | n | 2.8µM | 4µM | n | u
C/C(=N\Nc1ncnc2sc(C)c(C)c12)c1ccccn1 | n | 0.4µM | 0.79µM | n | u
Cc1oc(-c2ccc(C(=O)NCc3cccc(F)c3)cc2)nc1COc1ccccc1 | n | x | x | x | n
CC(Oc1ccccc1)C(=O)Nc1ccc(C(=O)OCc2cc(=O)n3nc(C(C)C)sc3n2)cc1 (stereo unspecified) | n | x | x | x | n
CN(C)S(=O)(=O)c1ccc(C(=O)Nc2ccccn2)cc1 | n | n | n | n | n
S=c1nc2ccccc2c2nc(-c3ccccc3Br)[nH]n12 | u | 0.45µM | 2.2µM | n | u
CC(C)CC(C(=O)Nc1oc(-c2ccccc2)c(-c2ccccc2)c1C#N)N1C(=O)c2ccccc2C1=O (stereo unspecified) | n | u | n | n | 10µM
O=C(O)c1ccc(N/N=C/c2c(F)cccc2Cl)cc1 | n | 2µM | 0.708µM | n | 5.01µM
CC(C)(C)c1ccc(OCCCC(=O)N2CCOCC2)cc1 | n | u | 11.2µM | n | n
O=C1Oc2ccccc2C(=O)C1C(CC(O)c1ccc(-c2ccc(Br)cc2)cc1)c1ccccc1 (stereo unspecified) | x | u | n | n | x
Fc1ccc(N/N=C/C=C/c2ccccc2)c(F)c1 | n | n | u | n | u
CCn1c2ccccc2c2cc(/C=N/NC(=O)c3ccc(O)cc3)ccc21 | u | n | n | n | u
CN1CCN(C(=S)NC(CC(=O)c2ccccc2)c2ccccc2)CC1 (stereo unspecified) | n | n | n | n | n
C(=C1/CCCC2=C1Nc1ncnn1C2c1ccccc1)/c1ccccc1 (stereo unspecified) | x | 2.8µM | 4µM | x | x
COC(=O)Cc1cc(=O)n2[nH]c(C)c(-c3ccccc3)c2n1 | n | 3.5µM | 4µM | n | n
CN1CCN(C(=S)NC(=O)/C=C/c2cccc3ccccc23)CC1 | n | 1µM | 3.2µM | n | n
Cc1ccc(NC(=O)c2cc(S(=O)(=O)NCCc3ccc(Cl)cc3)ccc2F)cc1 | n | x | x | x | 11.2µM
Cc1cccc(NC(=O)CCNS(=O)(=O)c2ccc3c(c2)CCN3C(=O)C2CC2)c1 | n | x | x | n | n
COc1cc(Cl)ccc1NC(=S)N(CCCN1CCOCC1)Cc1cn(C)c2ccccc12 | u | 11µM | u | n | u
CC1Cc2cc(S(=O)(=O)CCC(=O)Nc3ccc(Cl)cc3F)ccc2N1C(=O)C1CC1 (stereo unspecified) | n | x | x | x | n
